Here are results for 17 compounds from PubChem BioAssay.

A short description of assay [1]: hit retest on RPL19A-GFP reporter strain – cell-based, S. cerevisiae, flow cytometry, cherry picks, mother/daughter gates, confirmation (AID 2270;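 active = GFP response below 50% of the DMSO control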). The conditions noted are these: 3 h, at 10 µM, stronger effect = lower value, 100 = same GFP as DMSO wells.
Assay [2] is described as follows: yeast TOR pathway reporter LAP4-GFP change – cell-based, cherry picks, flow cytometry, mother/daughter gates, confirmation (AID 2271;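 active = GFP response above 150% of the DMSO control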;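 note: ratio of sample to DMSO plate mean so 100% equals DMSO level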). The conditions noted are these: S. cerevisiae LAP4-GFP strain, 3 h, at 10 µM, stronger effect = higher value, 100 means same as DMSO control. (In general: In flow cytometry, cells or beads pass a laser one at a time.)
Assay [3] in a line: TOR pathway reporter MEP2-GFP, retest of hits – S. cerevisiae, flow cytometry GFP, cherry picks, confirmation (AID 2272;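 active = GFP response above 150% of the DMSO control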;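 note: ratio of well signal to plate DMSO mean so 100% equals DMSO level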). The following applies: S. cerevisiae MEP2-GFP strain, 3 h, at 10 µM, stronger effect = higher value.
A short description of assay [4]: yeast AGP1-GFP fluorescence change, single-dose – cell-based, flow cytometry, S. cerevisiae, cherry picks, confirmation (AID 2273).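 Note: median GFP channel fluorescence over the whole cell population gate.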 The following applies: S. cerevisiae AGP1-GFP strain, 3 h, at 10 µM.
Assay [5] is described as follows: TOR pathway CIT2 reporter hit retest – S. cerevisiae, GFP fusion, cherry picks, mother/daughter gates, confirmation (AID 2274). The following applies: S. cerevisiae CIT2-GFP strain, flow cytometry, 3 h, at 10 µM, stronger effect = higher value.
A short description of assay [6]: green-channel fluorescence artefact in S. cerevisiae – s288c strain, artefact control for yeast TOR pathway GFP screen, dose response (AID 2757;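 active = fluorescence span over the dose series, or activity score, above about 33, limit read from the data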;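 note: thousands of bead-calibrated equivalent soluble fluorophore molecules from median cell fluorescence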). The conditions noted are these: 520 nm autofluorescence, flow cytometry, 3 h, at 33 µM, stronger effect = higher value, zero means same as solvent-only cells.
[7] abbreviates: measured here: daughter cell gate.
Where [8] appears, read: measured here: mother cell gate.
The mark [9] stands for this setting: measured here: mother cell gate response.
Where [10] appears, read: measured here: daughter cell gate response.

This is one part of the list. Activity calls are given as the source filed them.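 Rule for the calls, unless noted: active = GFP response above 150% of the DMSO level; inconclusive = fewer than 70 events counted for a yeast strain; inactive = the rest.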

For `Cc1nn2c(NCc3ccccn3)c3c(nc2c1-c1ccccc1)CCC3`, the GFP response vs DMSO in assay [1] is 106% (inactive); in assay [1] (setting [7]), 85.7%; in assay [1] (setting [8]) it was 93.7%; in assay [3], 120% (inactive). Moreover, the figures for the GFP response relative to DMSO in assay [2] and in assay [2] (setting [9]) were 132% (inactive) and 114%, respectively. Further, the GFP response, % of DMSO is 103% (inactive) in assay [4], 100% (inactive) in assay [5], 95.8% in assay [5] (setting [7]) and 85.9% in assay [5] (setting [8]).
For the compound `Nc1c(C(=O)c2cccs2)sc2nsc(SCCN3CCCCC3)c12`, the GFP response vs DMSO was 114% (inactive) in assay [1], 110% in assay [1] (setting [7]), 118% in assay [1] (setting [8]) and 241% (active) in assay [3]. Besides, the values for the GFP response relative to DMSO in assay [2], in assay [2] (setting [10]) and in assay [2] (setting [9]) were 142% (inactive), 128% and 158%, respectively. Also, the GFP response, % of DMSO was 107% (inactive) in assay [4], 160% (active) in assay [5], 149% in assay [5] (setting [7]) and 173% in assay [5] (setting [8]). The fluorescence change (kMESF span) in assay [6] is 17.9 (inactive).
As to `O=C(Nc1ccc(F)cc1)C1CCCN(c2cnccn2)C1` (stereo unspecified), the GFP response vs DMSO is 102% (inactive) in assay [1], 101% in assay [1] (setting [7]), 102% in assay [1] (setting [8]) and 96.8% (inactive) in assay [3]. The values for the GFP response relative to DMSO in assay [2], in assay [2] (setting [10]) and in assay [2] (setting [9]) were 99.5% (inactive), 99.1% and 100%, respectively. For the same compound, the GFP response, % of DMSO in assay [4] was 105% (inactive); in assay [5], 102% (inactive); in assay [5] (setting [7]) it was 99.2%; in assay [5] (setting [8]), 103%.
Turning to `Cc1[nH]c(-c2ccccn2)nc(=S)c1Cl`, the GFP response vs DMSO was 106% (inactive) in assay [1], 98.1% in assay [1] (setting [7]), 95.8% in assay [1] (setting [8]) and 118% (inactive) in assay [3]. For the same compound, the GFP response relative to DMSO in assay [2] was 303% (active); in assay [2] (setting [10]) it was 215%; in assay [2] (setting [9]), 266%. For the same compound, the GFP response, % of DMSO is 107% (inactive) in assay [5], 115% in assay [5] (setting [7]) and 91.5% in assay [5] (setting [8]).
Consider `CCn1c(/C=C/c2ccc([N+](=O)[O-])o2)nc2ccccc2c1=O`, for which the GFP response vs DMSO is 144% (inactive) in assay [1], 143% in assay [1] (setting [7]), 135% in assay [1] (setting [8]) and 418% (active) in assay [3]. Also, the GFP response relative to DMSO was 347% (active) in assay [2], 336% in assay [2] (setting [10]) and 334% in assay [2] (setting [9]). Further, the GFP response, % of DMSO in assay [4] was 131% (inactive); in assay [5], 278% (active); in assay [5] (setting [7]) it was 289%; in assay [5] (setting [8]), 251%. In addition, the fluorescence change (kMESF span) in assay [6] was 108 (active).
Turning to `O=C(c1ccc2c(c1)OCO2)N1CCN(c2ccccc2)CC1`, the GFP response vs DMSO in assay [1] was 98.2% (inactive); in assay [1] (setting [7]) it was 97.1%; in assay [1] (setting [8]), 94%; in assay [3], 98.3% (inactive). Besides, the GFP response relative to DMSO in assay [2] was 96.7% (inactive); in assay [2] (setting [10]), 104%. The GFP response, % of DMSO in assay [4] was 98% (inactive); in assay [5], 99.7% (inactive).
On to `Cc1cc(O)ccc1NC(=O)c1ccccc1`, for which the GFP response vs DMSO in assay [1] was 98.4% (inactive); in assay [1] (setting [7]), 98.4%; in assay [1] (setting [8]), 95.6%; in assay [3], 102% (inactive). Further, the GFP response relative to DMSO was 96.7% (inactive) in assay [2] and 92.8% in assay [2] (setting [10]). In addition, the GFP response, % of DMSO in assay [4] is 102% (inactive); in assay [5], 98.3% (inactive).
On to `O=c1[nH]c(-c2ccccn2)nc(C(F)(F)F)c1Br`, for which the GFP response vs DMSO is 110% (inactive) in assay [1], 102% in assay [1] (setting [7]), 101% in assay [1] (setting [8]) and 118% (inactive) in assay [3]. Further, the GFP response relative to DMSO is 247% (active) in assay [2] and 219% in assay [2] (setting [9]). Moreover, the GFP response, % of DMSO is 91.2% (inactive) in assay [4], 112% (inactive) in assay [5], 106% in assay [5] (setting [7]) and 103% in assay [5] (setting [8]).
In the case of `O=C1Oc2ccccc2C(=O)/C1=C/c1ccccc1O`, the GFP response vs DMSO was 91.3% (inactive) in assay [1], 89.3% in assay [1] (setting [7]), 80.2% in assay [1] (setting [8]) and 105% (inactive) in assay [3]. For the same compound, the GFP response relative to DMSO in assay [2] was 394% (active); in assay [2] (setting [10]), 246%; in assay [2] (setting [9]), 373%. The GFP response, % of DMSO in assay [4] was 91% (inactive); in assay [5], 79.8% (inactive); in assay [5] (setting [7]), 91.7%; in assay [5] (setting [8]), 67.7%. In addition, the fluorescence change (kMESF span) in assay [6] was 0.71 (inactive).
As for `CCCc1[nH]nc2c1C(c1ccccc1OC)C(C#N)=C(N)O2` (stereo unspecified), the GFP response vs DMSO was 98% (inactive) in assay [1], 94.4% in assay [1] (setting [7]), 94.3% in assay [1] (setting [8]) and 120% (inactive) in assay [3]. Moreover, the GFP response relative to DMSO was 116% (inactive) in assay [2] and 100% in assay [2] (setting [9]). Besides, the GFP response, % of DMSO in assay [4] was 102% (inactive); in assay [5] it was 115% (inactive); in assay [5] (setting [7]) it was 121%; in assay [5] (setting [8]) it was 112%.
As to `CCCNC(=O)COC(=O)c1ccc(S(=O)(=O)N2CCCC2)cc1`, the GFP response vs DMSO was 97.2% (inactive) in assay [1], 89.4% in assay [1] (setting [7]), 88.1% in assay [1] (setting [8]) and 98.8% (inactive) in assay [3]. Also, the GFP response relative to DMSO was 94.9% (inactive) in assay [2] and 82.6% in assay [2] (setting [10]). For the same compound, the GFP response, % of DMSO is 99.8% (inactive) in assay [4], 99.7% (inactive) in assay [5], 90.5% in assay [5] (setting [7]) and 78.8% in assay [5] (setting [8]).
For the compound `Cn1c(C(=O)O)cc2c(=O)n3ccccc3nc21`, the GFP response vs DMSO in assay [1] was 101% (inactive); in assay [1] (setting [7]), 99.3%; in assay [1] (setting [8]), 99%; in assay [3], 104% (inactive). For the same compound, the GFP response relative to DMSO in assay [2] is 97.7% (inactive). Moreover, the GFP response, % of DMSO in assay [4] was 102% (inactive); in assay [5], 104% (inactive); in assay [5] (setting [7]) it was 104%; in assay [5] (setting [8]), 95.6%.
`O=C(Nc1cccc(F)c1)c1ccccc1`: the GFP response vs DMSO is 99.4% (inactive) in assay [1] and 103% (inactive) in assay [3]. Also, the results for the GFP response relative to DMSO in assay [2], in assay [2] (setting [10]) and in assay [2] (setting [9]) were 97% (inactive), 97.5% and 96.2%, respectively. Also, the GFP response, % of DMSO in assay [4] is 95.9% (inactive); in assay [5], 98.8% (inactive); in assay [5] (setting [7]) it was 99.2%; in assay [5] (setting [8]), 88.2%.
For the compound `CCC(=O)Nc1ccc(NC(=O)c2cc3ccccc3o2)c(OC)c1`, the GFP response vs DMSO in assay [1] is 100% (inactive); in assay [3], 101% (inactive). The GFP response relative to DMSO in assay [2] is 94.4% (inactive); in assay [2] (setting [10]), 95.9%; in assay [2] (setting [9]) it was 96.2%. Further, the GFP response, % of DMSO in assay [4] was 100% (inactive); in assay [5], 94.4% (inactive); in assay [5] (setting [7]) it was 95.6%; in assay [5] (setting [8]) it was 88.2%.
In the case of `O=C1C=C(c2ccc(Cl)cc2)C(=O)N1Nc1ccccc1`, the GFP response vs DMSO in assay [1] was 61.9% (inactive); in assay [1] (setting [7]), 89.1%; in assay [1] (setting [8]), 51.9%; in assay [3] it was 113% (inactive). Moreover, the GFP response relative to DMSO was 96.2% (inactive) in assay [2] and 81.9% in assay [2] (setting [9]). Besides, the GFP response, % of DMSO in assay [4] was 102% (inactive); in assay [5], 66.5% (inactive); in assay [5] (setting [7]), 99.7%; in assay [5] (setting [8]), 53.7%. For the same compound, the fluorescence change (kMESF span) in assay [6] was 0.3 (inactive).
As for `Cc1nn2c(N3CCCC3)cc(C(C)C)nc2c1-c1ccccc1`, the GFP response vs DMSO in assay [1] is 100% (inactive); in assay [1] (setting [7]) it was 92.4%; in assay [3] it was 101% (inactive). Further, the GFP response relative to DMSO is 102% (inactive) in assay [2], 97.5% in assay [2] (setting [10]) and 103% in assay [2] (setting [9]). Also, the GFP response, % of DMSO in assay [4] was 97.8% (inactive); in assay [5], 97.3% (inactive); in assay [5] (setting [7]) it was 97.4%; in assay [5] (setting [8]), 95.6%.
On to `O=C1C=CC(=O)N1c1cccc(-c2ccccc2)c1`, for which the GFP response vs DMSO in assay [1] was 70.2% (inactive); in assay [1] (setting [7]), 84.3%; in assay [1] (setting [8]), 59.1%; in assay [3], 109% (inactive). Also, the GFP response relative to DMSO in assay [2] was 220% (active); in assay [2] (setting [9]), 191%. Moreover, the GFP response, % of DMSO was 104% (inactive) in assay [4], 86.1% (inactive) in assay [5], 93.2% in assay [5] (setting [7]) and 70.8% in assay [5] (setting [8]).
